# Source: PubChem
# Sampled rows, rich in hits. Any-hit rate of the full collection: about 1.6%.
# KCNQ2 inh – inhibitors of rat KCNQ2 potassium channel. O88943. CHO-K1 KCNQ2, FluxOR thallium flux, 20 min; active compounds read low. B-score at 10 µM. hit rate 1.1% among 310,000. AID 2156;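 active = fluorescence ratio B-score at most minus 3 library SDs, with starting brightness B-score within 2 library SDs, cut at about -5.5 in these data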
# Target sequence (O88943 whole entry, looked up): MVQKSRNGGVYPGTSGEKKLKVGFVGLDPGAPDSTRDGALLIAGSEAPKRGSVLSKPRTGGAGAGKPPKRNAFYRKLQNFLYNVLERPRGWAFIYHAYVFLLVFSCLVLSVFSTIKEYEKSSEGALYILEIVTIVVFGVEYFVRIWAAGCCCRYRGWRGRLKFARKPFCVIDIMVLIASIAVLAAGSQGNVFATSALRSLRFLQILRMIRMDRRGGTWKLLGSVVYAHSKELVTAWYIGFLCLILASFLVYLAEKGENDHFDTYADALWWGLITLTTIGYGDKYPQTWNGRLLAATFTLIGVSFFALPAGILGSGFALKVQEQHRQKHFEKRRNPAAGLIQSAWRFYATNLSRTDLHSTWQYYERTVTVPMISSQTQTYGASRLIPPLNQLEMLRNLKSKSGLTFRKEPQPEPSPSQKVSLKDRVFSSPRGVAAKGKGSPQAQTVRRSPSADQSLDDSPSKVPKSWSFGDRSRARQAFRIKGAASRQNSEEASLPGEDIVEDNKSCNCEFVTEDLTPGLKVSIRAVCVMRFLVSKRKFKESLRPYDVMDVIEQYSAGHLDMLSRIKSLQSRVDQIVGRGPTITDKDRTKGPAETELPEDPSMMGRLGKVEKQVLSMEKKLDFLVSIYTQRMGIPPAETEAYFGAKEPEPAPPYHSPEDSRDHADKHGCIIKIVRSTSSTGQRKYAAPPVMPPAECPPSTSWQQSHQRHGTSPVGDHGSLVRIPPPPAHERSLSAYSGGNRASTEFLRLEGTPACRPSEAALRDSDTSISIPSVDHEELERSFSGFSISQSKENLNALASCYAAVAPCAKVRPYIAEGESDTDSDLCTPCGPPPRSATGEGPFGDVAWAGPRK
# KCNQ2 enhance – potentiators of rat KCNQ2 potassium channel; O88943; CHO-K1 KCNQ2, FluxOR thallium flux fluorescence; active compounds read high; B-score at 10 µM; hit rate 0.54% among 310,000;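 active = fluorescence ratio B-score at least 3 SD of library B-scores, with initial fluorescence B-score within 3 of them, cut at about 5.3 in these data; same plate scores as AID 2156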;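 also: B-score of peak minus minimum over baseline fluorescence ratio after K+ and Tl+ stimulus; positive B-score means potentiation of KCNQ2 with more thallium influx and brighter signal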
# * = called active by the depositor; i = inactive; . = no result given.
SMILES,KCNQ2 inh,KCNQ2 enhance
Cc1ccccc1CN1CCNC(=O)C1CC(=O)NCCN1CCCCC1=O (centres undefined),i,.
Cc1cc(C)c(-c2cc(NC(=O)CSc3n[nH]c(N)n3)n(-c3ccccc3)n2)cc1C,-6.86*,-6.86
COC(=O)c1c(NC(=O)c2ccccc2N(C)S(=O)(=O)c2ccccc2)sc2c1CCCC2,i,.
Cn1c(=O)c(C(=O)c2ccccc2)nc2ccccc21,i,0.02
N#CC1=C(N)Oc2cc(N)ccc2C1c1ccc(F)cc1F (centres undefined),i,.
C=CCOc1c(Br)cc(CNc2ccc(NC(=O)C(C)C)c(OC)c2)cc1OCC,i,6.61*
COc1cc(CNC(C)(C)CO)cc(Br)c1OCc1ccccc1,i,1.43
Cc1ccc2nc(-c3cccc(Br)c3)cc(C(=O)NCC3CCCO3)c2c1 (centres undefined),i,.
CCC(CC)C1C(C#N)=C(N)Oc2cc(C)oc(=O)c21 (centres undefined),i,0.34
CC(=O)Nc1ccc(S(=O)(=O)N(C)CC(=O)Nc2cccc(S(=O)(=O)N3CCCC3)c2)cc1,i,.
CC(=O)N(C)c1ccc(NC(=O)Cc2cccs2)cc1,i,0.29
CCOC(=O)Cn1c(S(=O)(=O)Cc2ccc(Cl)cc2)nc(-c2ccccc2)c1-c1ccccc1,-6.52*,-6.52
Cc1ccc(C)c(C2=NNC(=O)CC2)c1,i,0.39
CCN(CCCNC(=O)Cn1ncc2c([nH]c3ccc(C)cc32)c1=O)c1ccccc1,i,.
Cc1cc(C)c2cc(C(c3nnnn3C3CCCC3)N3CCOCC3)c(=O)[nH]c2c1 (centres undefined),-6.05*,-6.05
CCc1ccc(-c2cc(C(=O)NCCCn3ccnc3)c3ccccc3n2)s1,-8.18*,-8.18
NC[C@@H]1O[C@H](C23CC4CC(CC(C4)C2)C3)Cc2c1ccc(O)c2O,-5.85*,-5.85
COc1ccccc1CNC(=O)CS(=O)(=O)Cc1ccccc1,i,.
CC(C)(C)OC(=O)NCCCCCc1nnc(SCc2cccc(F)c2)o1,i,.
Cc1c(Cl)cccc1NC(=O)CSC(N)=O,i,4.6
Oc1c(Cl)cc(Cl)cc1C=Nc1ccc(N2CCOCC2)cc1,i,4.3
C=CCn1c(NS(=O)(=O)c2ccccc2)c(S(=O)(=O)c2ccc(C)cc2)c2nc3ccccc3nc21,i,.
CC(=O)N1CCC(C(=O)c2ccc(Cl)cc2)CC1,i,.
Cc1ccc(-c2nc3ccccc3c(=O)n2O)cc1,i,3.58
CC(C)(C)c1ccc(CSc2nnc(-c3ccccn3)n2Cc2ccco2)cc1,-5.63*,-5.63
SMILES,KCNQ2 inh,KCNQ2 enhance
N=c1n(Cc2ccccc2)c2ccccc2n1CC(O)c1ccco1 (centres undefined),i,0.66
Cn1c(CC(=O)Nc2ccc(F)cc2)nnc1SCC(=O)Nc1nncs1,i,.
Cc1cc(NC(=O)COC(=O)[C@H](Cc2c[nH]c3ccccc23)NC(=O)c2ccc(F)cc2)no1,-7.2*,-7.2
O=C(N/N=C/c1ccccn1)c1sc2ccccc2c1Cl,i,13.6*
Cc1cccc2c1-c1sc(C(=O)N3CCc4ccccc4C3)cc1CO2,-5.6*,-5.6
COc1ccccc1NC(=O)N1CCCC(c2nc3c(nnn3Cc3ccc(C)cc3)c(=O)[nH]2)C1 (centres undefined),-6.24*,-6.24
COC(C(=O)N1CCC(n2nccc2NC(=O)C2CC2)CC1)c1ccccc1 (centres undefined),i,.
CC[C@H](C)[C@@H](CNC)NC[C@@H](Cc1ccc(O)cc1)NCC(C)(C)C,i,0.03
Cc1c(Cl)cccc1NC(=O)CN1CCC(C(O)(c2ccccc2)c2ccccc2)CC1,-6.25*,-6.25
Cc1ccc(Cl)cc1N1CCN(C(=S)NCCc2ccccc2)CC1,-5.8*,-5.8
O=C(Nc1cc(Cl)cc(Cl)c1)C(c1ccccc1)N1CCCCC1 (centres undefined),-6.41*,-6.41
Cc1ccn2c(NC(=O)C(C)(C)Oc3ccc(Cl)cc3)c(-c3cccs3)nc2c1,-6.36*,-6.36
CC(C)Cc1ccc(CN2CCCC(NC(=O)c3nn(C)c(=O)c4ccccc34)C2)cc1 (centres undefined),-7.79*,-7.79
CCOC(=O)c1c(C)c(C(=O)NCCc2ccccc2)c(C)n1C,i,.
CC(C)CN1C(=O)C(=Nc2cccnc2)c2ccccc21,i,0.24
O=C(Nc1sc2c(c1C(=O)O)CCCCC2)c1ccccc1,i,1.28
COC(=O)c1cccnc1NC(=S)NC1CCCCC1,i,7.69*
COc1ccc(OC)c(CC(=O)N2CCc3cc(OC)c(OC)cc3C2)c1,i,0.16
CC(C)(C)C1CCC(=O)N(CCSc2ccccc2)CC1 (centres undefined),i,.
COc1ccc(Cl)cc1NC(=O)CN1CCc2ccccc2C1,i,.
Cc1ccc(NC(=O)Cn2cc([N+](=O)[O-])nc2C)cc1C,i,3.06
COc1cccc(NC(=O)C2CCN(C(=O)[C@@H]3Cc4ccccc4CN3C(=O)OC(C)(C)C)CC2)c1,i,.
CC(=O)OC[C@H]1O[C@@H](n2ncc(=O)[nH]c2=O)[C@H](OC(C)=O)[C@@H]1OC(C)=O,i,0.09
N#Cc1ccc(CSCC(=O)NN=C2CCCC2)cc1,i,.
C=CCN(c1ccccc1OC)S(=O)(=O)c1cccc(C(=O)OCC(=O)c2c[nH]c3ccccc23)c1,i,6.7*
SMILES,KCNQ2 inh,KCNQ2 enhance
C=CCn1c(CSCc2ccccc2)nnc1SCC(=O)NCc1ccccc1,-5.55*,-5.55
CCN1CCN(CCCNC(=O)CNC(=O)c2nn(-c3ccc(OC)cc3OC)c(=O)c3ccccc23)CC1,i,0.61
CC(=O)c1c(Cl)nc2cccc3c2c1-c1ccccc1C3=O,i,.
O=C(NNC(=S)NC1CCCCC1)c1cccs1,i,0.02
Cc1ccc(S(=O)(=O)NCCN=Cc2ccc(N(C)C)cc2)cc1,i,0.47
N#Cc1ccccc1/C=N/Nc1nc(-c2ccccc2)c2cc(Cl)ccc2n1,i,0.05
O=C1CC(=C(c2ccccc2)c2ccccc2)C(=O)N1CCN1CCN(c2cccc(Cl)c2)CC1,-5.63*,-5.63
C[C@@H]1CC=C[C@H]2[C@H]1C(=O)N(Cc1ccccc1)[C@H]2c1ccc2ccccc2c1Br,-7.54*,-7.54
COCn1c(-c2cccc(Br)c2)nc2ccccc21,-5.9*,-5.9
CCC1(c2ccccc2)NC(=O)N(CC(=O)Nc2ccc(OC)nc2)C1=O (centres undefined),i,.
COc1cc2c(cc1OC)CN(c1ccc(-c3ccccc3OC)nn1)CC2,i,.
CC1CCN(C(=O)COc2ncnc3ccccc23)CC1,i,0.45
CCCOC(=O)c1ccc(Oc2c(-c3ccc(OCC)cc3O)n[nH]c2C)cc1,i,.
O=C(OCc1cccc([N+](=O)[O-])c1)c1cnccn1,i,1.58
N#Cc1nc(Cc2cccc3ccccc23)oc1NCCCn1ccnc1,i,0.19
Cc1ccc(C(=O)N(CCc2ccccc2)Cc2ccccc2)cc1S(=O)(=O)N1CCCCC1,-8.06*,-8.06
CC12CCC(=O)N1C(C(=O)Nc1cc(C(F)(F)F)ccc1N1CCOCC1)CS2 (centres undefined),i,.
